Source: ChEMBL document CHEMBL3988442, “University of Dundee, Small-Polar-MMV Screening Library” (2021)
The whole screen tested about 48,000 compounds, of which about 13,000 (27%) showed an effect of 50% or more. This is one part of the list.

test system: Wolbachia pipientis; assay: Anti-Wolbachia Cell-Based Screen; assay type: functional; design: scale not given: in the data most compounds retested in dose-response had high values; conditions: 5 µM

SMILES | Percent Effect
O=S1(=O)NCC2(CCN(Cc3ccc(Cl)s3)C2)Oc2ncccc21 (stereo not drawn) | 120.8%
Cl.O=C(C1CC1)N1CCOC2(CCNCC2)C1 | 99.53%
O=C(C1CCCCC1)N1C[C@@H]2CCNC[C@@H]21 | -27.82%
CC(C)S(=O)(=O)N1C[C@@H](c2ccccc2)[C@H]2[C@H]1CCCCCN2C | 189.5%
Cc1nc(C)c(CC(=O)N2CCN(CC(C)C)CC2)c(=O)[nH]1 | -15.6%
COc1cccc(CN2CCN3C(=O)NC[C@H]3C2)n1 | 7.899%
CC(C)CN1CCC2(CC(C(=O)NCc3cccnc3)=NO2)C1 (stereo not drawn) | -7.517%
CNC(=O)C1CCC2(CCNCC2)C1.O=C(O)C(F)(F)F (stereo not drawn) | 1.559%
O=C(O)C(F)(F)F.O=C(O)C(F)(F)F.c1ccc(CO[C@H]2CC[C@H]3[C@H]2OCCN3Cc2nccs2)nc1 | -10.71%
CC(=O)N1CCOCC2(CN(Cc3ccccn3)CCO2)C1.O=C(O)C(F)(F)F.O=C(O)C(F)(F)F (stereo not drawn) | -7.165%
Cc1nc[nH]c1CN1C[C@@H]2OCCN(c3ncccn3)[C@@H]2C1.O=C(O)C(F)(F)F | -20.21%
COc1cccc(Cn2cc(C3=CCN(CCO)CC3)cn2)c1 | 104.2%
O=C(O)C(F)(F)F.O=C(O)C(F)(F)F.c1cnc(N2CCO[C@H]3CN(CC4CCOCC4)C[C@H]32)nc1 | 110.6%
Cc1cc(CN2C[C@@H]3CCCO[C@@H]3[C@H](N(C)C(C)C)C2)no1.O=C(O)C(F)(F)F.O=C(O)C(F)(F)F | -6.146%
O=C1NCC2(CCCN(Cc3ccncc3)C2)Oc2ccccc21 (stereo not drawn) | 106%
CN1CCCC(Cc2nccnc2Cl)CC1 (stereo not drawn) | 111.8%
Nc1cc(-c2cccc3c2CCNC3)ncn1 | 9.212%
CN(C)[C@@H]1CN(C(=O)Cc2cccs2)[C@@H]2CCCO[C@H]12.O=C(O)C(F)(F)F | 115.4%
COCCN1CCC2(COCc3cnc(N(C)C)nc32)C1.O=C(O)C(F)(F)F (stereo not drawn) | 1.083%
CN(C)C(=O)COC[C@@]12CCC[C@@H]1CNC2.O=C(O)C(F)(F)F | -7.185%

SMILES | Percent Effect
CC(Cc1ccccn1)N(C)Cc1ccc2c(c1)CCO2 (stereo not drawn) | 27.39%
Cc1oncc1C(=O)N1CC[C@H]2[C@H](C[C@@H](CN3CCCC3)N2C)C1.O=C(O)C(F)(F)F.O=C(O)C(F)(F)F | 90.36%
CNC(=O)[C@H]1C[C@@H]2CN(C(=O)c3ccncc3F)C[C@@H]2N1C | 2.311%
O=C(O)C(F)(F)F.O=C(O)C(F)(F)F.O=C1CC2(CCN(Cc3ccccn3)C2)CN1c1cccnc1 (stereo not drawn) | 1.703%
O=C(COc1cccc(F)c1)N1C[C@@H](O)[C@H](N2CCOCC2)C1 | 106.1%
O=C(O)C(F)(F)F.O=C(O)C(F)(F)F.c1ccc(O[C@H]2CO[C@@]3(CCCN(Cc4nccs4)C3)C2)nc1 | 12.82%
Cc1nc(CC(=O)N(CCN2CCOCC2)Cc2ccco2)c(C)s1 | 5.284%
Fc1ccccc1CN1C[C@@H]2OCCN(c3ncccn3)[C@@H]2C1 | 1.64%
O=C(O)C(F)(F)F.O=C(O)C(F)(F)F.c1ccc(OC[C@]23COC[C@H]2CN(Cc2ccoc2)C3)nc1 | -16.38%
Cc1cnc(N2CCC[C@@H]3CN(CC(=O)N(C)C)C[C@@H]32)nc1.O=C(O)C(F)(F)F.O=C(O)C(F)(F)F | -0.2022%
Cc1ccc2c(c1)C1(CCNCC1)CC2NC(C)C.Cl.Cl (stereo not drawn) | -0.3898%
Cn1cc(CN2CCC[C@]3(C[C@H](Oc4ccccn4)CO3)C2)cn1 | 94%
Nc1cnc(-c2cccc3c2CCNC3)cn1 | 7.253%
CC(C)(C)n1ncc2c1NC(=O)CSC2c1ccc2c(c1)OCCO2 (stereo not drawn) | 117.6%
COc1cccc(C2=CCN(CCN3CCCC3=O)CC2)c1 | -10.09%
Cc1cc(CN2C[C@H]3CCC[C@@]3(COCC3CCOCC3)C2)no1.O=C(O)C(F)(F)F | 1.109%
Cc1ccc(N2C[C@@H]3CCCO[C@@H]3[C@H](N3CCCC3)C2)nn1.O=C(O)C(F)(F)F.O=C(O)C(F)(F)F | -4.873%
CC(=O)N1CCN(Cc2ccncc2)CC2(CC(=O)N(C)C2)C1.O=C(O)C(F)(F)F.O=C(O)C(F)(F)F (stereo not drawn) | 112.8%
Cc1ccc(N2C[C@@H]3OCCN(Cc4c(C)noc4C)[C@@H]3C2)nn1 | 99.73%
Cc1nc(CN2C[C@@H]3OCCN(c4ncc(F)cn4)[C@@H]3C2)cs1 | -23.28%

SMILES | Percent Effect
CO[C@H]1COCCN(Cc2c[nH]c3ccccc23)C1 | -3.317%
Cc1noc(C)c1CN1CCO[C@H]2CNC[C@H]21.Cl.Cl | -6.613%
N#Cc1cccc(N2CCOC3(CNCCOC3)C2)n1 (stereo not drawn) | -42.42%
O=C(NCCc1c[nH]cn1)c1ccccc1C1CCNC1 (stereo not drawn) | -4.788%
CC(C)NC(=O)[C@H]1C[C@@H]2[C@@H](C1)OCCN2Cc1cccnc1.O=C(O)C(F)(F)F.O=C(O)C(F)(F)F | 1.72%
CN(C)c1ncc2c(n1)C1(CCN(Cc3ccccc3)C1)COC2.O=C(O)C(F)(F)F (stereo not drawn) | -5.323%
Cn1cc(CN2CCC[C@]3(C[C@@H](Oc4ccccn4)CO3)C2)cn1.O=C(O)C(F)(F)F.O=C(O)C(F)(F)F | 98.39%
O=C(NC[C@H]1C[C@@H]2CCN1C[C@@H]2CN1CCOCC1)Nc1ccsc1 | 0.8179%
Cl.Cl.c1ccc(COC[C@@H]2CCC[C@@]23CNCCO3)nc1 | 92.25%
CCN1CCN(C(=O)COc2ccc(CN(C)S(C)(=O)=O)cc2)CC1 | -1.123%
COCC(=O)NC[C@H]1C[C@@H]2CCN1C[C@@H]2CN1CCc2ccccc2C1 | -3.386%
Cc1ccnc(OC[C@@]23CCO[C@@H]2CCN(C2CCC2)C3)n1.O=C(O)C(F)(F)F | -3.433%
COc1cccc(C2SCC(=O)Nc3ccsc32)c1OC (stereo not drawn) | -5.826%
Cc1cccc(CO[C@@H]2CC[C@H]3[C@H]2OCCN3Cc2nccs2)n1.O=C(O)C(F)(F)F.O=C(O)C(F)(F)F | -8.72%
CC(C)CN1C[C@H]2C[C@H](C(=O)NCc3cccnc3)[C@@H](C1)O2 | -10.23%
O=C(Cc1csc(-c2ccco2)n1)N1CCN(CCO)CC1 | 5.506%
CC(C)c1cc(N2CCC3(CCN(C)C3)C2)ncn1 (stereo not drawn) | -5.942%
Fc1cnc(N2CCO[C@H]3CN(CC4CCC4)C[C@H]32)nc1 | -20.13%
